# Shown are actives, neighbours in structure and some others; about 2.1% of the full set was active somewhere.
# p53 PUMA act: mutant p53 pathway re-activators, primary screen, cell-based, SW480, luciferase, single point, HTS; 1.5% of 28,000 active; SW480 PUMA-promoter luciferase, p53 mutant reactivation; activation, % at 9.98 µM; in the data active = activation above about 52%; inconclusive = no clear call, values can overlap the other calls
# ID4 SMM: binders of human ID4 protein, primary screen, biochemical, small molecule microarray, single point; DNA-binding protein inhibitor ID-4 (Homo sapiens), P47928; Flag-ID4 binding, fluorescence F/B; calls only; 1.2% of 31,000 active; AID 624137, 2012; call rule not given here;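 also: a binder raises fluorescence above local background on the spot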
# Target sequence (P47928 whole entry, looked up): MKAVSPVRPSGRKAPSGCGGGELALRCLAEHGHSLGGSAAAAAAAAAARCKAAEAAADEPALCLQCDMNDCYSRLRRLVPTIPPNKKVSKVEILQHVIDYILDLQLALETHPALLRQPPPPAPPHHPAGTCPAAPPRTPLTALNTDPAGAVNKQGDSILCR
# Hits are given with their value; n = inactive; u = inconclusive; x = no result given; + = active, no number.
SMILES,p53 PUMA act,ID4 SMM
CNC[C@@H]1Oc2cc(Br)ccc2S(=O)(=O)N([C@H](C)CO)C[C@H]1C,x,n
CCOC(=O)c1ccccc1NC(=O)COc1ccccc1,n,n
COc1ccc(-c2cnc3c(c2)C(=O)N([C@H](C)CO)C[C@@H](C)[C@H](CN(C)Cc2ccccn2)O3)cc1,n,+
Cc1nn2c(CN(C(=O)c3cccs3)c3ccccc3)nnc2c2ccccc12,n,n
C[C@@H]1CN([C@@H](C)CO)C(=O)c2cc(NS(=O)(=O)c3ccccc3)ccc2O[C@@H]1CN(C)C,n,n
O=C(C[C@@H]1CC[C@@H](NS(=O)(=O)c2ccccc2)[C@H](CO)O1)NCCN1CCCCC1,x,n
Cc1ccc(-c2cc(C)nc(SCC(=O)Nc3ccc(C)c(C)c3)n2)cc1,n,n
COC(=O)c1c2oc(c1C(=O)OC)C(=O)N(C)Cc1cn(nn1)C[C@H](Cc1ccccc1)NC(=O)N[C@H](CO)CC2,x,+
O=C(Nc1sc2c(c1C(=O)NCc1cccnc1)CCCC2)c1ccc(Cl)cc1,n,n
Cc1cccc(-c2nnc(SCC(=O)Nc3c(C)cc(I)cc3C)o2)c1,n,n
OC(CSc1nccc(-c2ccc3c(c2)OCCO3)n1)C(F)(F)F (stereo unspecified),u,n
CNC[C@@H]1OCCCC[C@H](C)Oc2ccc(NS(=O)(=O)c3cccs3)cc2C(=O)N([C@@H](C)CO)C[C@H]1C,n,n
COc1ccccc1C#Cc1ccc([C@H]2[C@@H](CO)N(C(=O)C3CCCCC3)[C@H]2C#N)cc1,x,n
c1ccc(OCCCc2nc(-c3ccccn3)no2)cc1,69,n
Cc1occc1C(=O)Nc1sc2c(c1C(=O)NCc1cccnc1)CCCC2,n,+
CCC(=O)N(C)C[C@@H]1Oc2ncc(-c3ccc(C)cc3)cc2C(=O)N([C@@H](C)CO)C[C@H]1C,x,n
Cc1ccc(NC(=O)CSc2nnc(-c3ccc(Br)cc3)o2)cc1Cl,n,n
O=C(CSc1nnc(-c2ccc(Br)cc2)o1)Nc1ccccc1Cl,75,n
C=C1C[C@@]23C[C@H]4C5[C@@]6(C)CC(=O)C[C@]57C(C2C(O)[C@H]1C(O)C37)N4C6 (stereo partly specified),n,x
COC(=O)c1c2oc(c1C(=O)OC)C(=O)N[C@@H](Cc1ccccc1)Cn1cc(nn1)CNC(=O)[C@H](Cc1ccccc1)NC(=O)N[C@@H](CO)CC2,x,n
Cc1cc(C)c2c(=O)[nH]c(SCC(=O)N3CCOCC3)nc2n1,n,+
Cc1ccc(S(=O)(=O)N(C)C[C@H]2Oc3ccc(NC(=O)Nc4ccccc4)cc3C(=O)N([C@H](C)CO)C[C@H]2C)cc1,n,x
Cc1ccccc1OC(C)c1nc(-c2ccccn2)no1 (stereo unspecified),116,n
Cc1cc(C)nc(SCC(=O)c2c(C)[nH]c3ccccc23)n1,n,n
C[C@@H]1CN([C@@H](C)CO)S(=O)(=O)c2ccc(C#Cc3ccccc3)cc2O[C@H]1CN(C)C(=O)C1CC1,n,x
SMILES,p53 PUMA act,ID4 SMM
O=C(COc1ccc(Cl)cc1Br)Nc1cccnc1,u,n
COc1ccc(-c2cnc3c(c2)C(=O)N([C@H](C)CO)C[C@H](C)[C@H](CN(C)Cc2ccccn2)O3)cc1,x,n
C[C@@H]1CN([C@@H](C)CO)C(=O)Cc2cc(NC(=O)NC3CCCCC3)ccc2O[C@@H]1CN(C)S(=O)(=O)c1ccc(Cl)cc1,n,n
O=C(CSc1nnc(-c2ccccc2)o1)Nc1cccc(Br)c1,102,n
CNC[C@@H]1Oc2cc(C#Cc3ccccc3)ccc2S(=O)(=O)N([C@H](C)CO)C[C@H]1C,x,n
O=C(COc1ccc(Cl)cc1Br)NCc1ccccn1,76,n
CC1(C)Cc2nc3sc4c(=O)n(CC(=O)NCCc5ccccc5)cnc4c3cc2CO1,n,n
COc1ccc(CN(C)C[C@H]2Oc3ccc(NC(=O)Nc4ccc(F)cc4)cc3C(=O)N([C@@H](C)CO)C[C@H]2C)cc1,n,n
CNC[C@@H]1OCCCC[C@@H](C)Oc2ccc(NS(=O)(=O)c3cccs3)cc2C(=O)N([C@@H](C)CO)C[C@H]1C,n,+
CSc1cccc(NC(=O)CSc2nnc(-c3cccc(C)c3)n2C)c1,n,n
CC(Oc1ccc(C(C)(C)C)cc1)c1nc(-c2ccccn2)no1 (stereo unspecified),n,n
Cc1ccc(-c2csc3ncn(CC(=O)Nc4cc(Cl)ccc4Cl)c(=O)c23)cc1,n,n
Cc1ccc(-c2nn(C)c(=O)c3ccccc23)cc1S(=O)(=O)N1CCN(CCO)CC1,n,+
COc1ccc(CN(C)C[C@H]2Oc3ccc(NC(=O)Nc4ccc(C(F)(F)F)cc4)cc3C(=O)N([C@H](C)CO)C[C@@H]2C)cc1,n,n
COC(=O)c1c2oc(c1C(=O)OC)C(=O)N(C)Cc1cn(nn1)C[C@@H](C)NC(=O)N[C@H](CO)CC2,x,n
O=C1c2ccccc2C(=O)N1CCc1nc(-c2ccccn2)no1,n,n
c1ccc(-c2noc(COc3cccc4ccccc34)n2)nc1,87,n
Cc1sc(NC(=O)c2cnccn2)c(C(N)=O)c1-c1ccccc1,99,n
Cc1cc(C)c2c(=O)[nH]c(SCC(=O)c3ccccc3)nc2n1,n,n
COC(=O)c1c2oc(c1C(=O)OC)C(=O)N[C@H](Cc1ccccc1)Cn1cc(nn1)CNC(=O)[C@H](Cc1ccccc1)NC(=O)N[C@@H](CO)CC2,x,+
Cc1cccc(OCC(=O)Nc2cccc(-c3nnc(-c4ccccc4)o3)c2)c1,91,n
Cc1sc(NC(=O)c2cc(-c3ccccn3)nc3ccccc23)c(C(=O)NC2CCCCC2)c1C,n,n
CCN1CCN(c2oc(COc3ccccc3C)nc2C#N)CC1,n,n
Cc1cccc(OCC(=O)Nc2cccc(-c3nc4cc(C)cc(C)c4o3)c2)c1,u,n
CC(C)CC(NC(=O)OCC1c2ccccc2-c2ccccc21)C(=O)O (stereo unspecified),64,n
SMILES,p53 PUMA act,ID4 SMM
C[C@@H]1CN([C@H](C)CO)C(=O)Cc2cc(NC(=O)C3CC3)ccc2O[C@@H]1CN(C)CC1CC1,n,n
Cc1nn2c(CN(C(=O)CN3CCOCC3)c3ccccc3)nnc2c2ccccc12,n,+
CNC[C@@H]1Oc2cc(C#Cc3cccnc3)ccc2S(=O)(=O)N([C@@H](C)CO)C[C@H]1C,n,+
C[C@H](CO)N1C[C@H](C)[C@H](CN(C)Cc2ccc(Cl)c(Cl)c2)Oc2ccc(NC(=O)c3ccncc3)cc2CC1=O,n,n
CCOC(=O)c1cc(-c2ccccc2)sc1NC(=S)Nc1cnccn1,n,n
COc1ccc(-c2nnc(SCC(=O)Nc3c(F)cc(F)cc3Br)n2C)cc1,n,n
O=C1c2ccccc2C(=O)N1CCCc1nc(-c2ccccn2)no1,n,n
O=C(C[C@@H]1CC[C@@H](NS(=O)(=O)c2ccccc2)[C@@H](CO)O1)NCCN1CCCCC1,x,+
CC1CCc2c(sc(NC(=O)c3nc4ncccn4n3)c2C(N)=O)C1 (stereo unspecified),59,n
Cc1csc2c(SCC(O)C(F)(F)F)ncnc12 (stereo unspecified),56,n
O=C1CC(c2ccc(O)c(O)c2)Oc2cc(O)cc(O)c21 (stereo unspecified),n,n
CNC[C@H]1Oc2cc(Br)ccc2S(=O)(=O)N([C@H](C)CO)C[C@H]1C,x,+
C[C@H](CO)N1C[C@H](C)[C@@H](CN(C)C(=O)Cc2ccccc2)OCCCC[C@H](C)Oc2ccc(NS(C)(=O)=O)cc2C1=O,n,n
CCc1ccc(OCC(=O)Nc2cccc3ncccc23)cc1,n,n
COc1cccc(OCC(=O)Nc2cccc(-c3nnc(-c4ccccc4)o3)c2)c1,101,n
O=C(NCc1ccccn1)Nc1ccc(F)cc1F,n,n
